# Data from PubChem BioAssay AID1851 (National Center for Advancing Translational Sciences (NCATS), 2009).
# Values joined by “and” are separate entries in the source; they are usually repeats but may differ in a detail not shown here. Equal values may be shown once. Hit rate of the full screen: of about 16,000 compounds, about 4,000 (25%) were called active. Inconclusive results (about 26%) are left out. These entries were drawn from the full list. Unmarked numbers belong to inactive results. Calls come from the whole dose curve; as a rule, active = well fitted curve in the direction sought with a large enough effect; inconclusive = small, poorly fitted or top-dose-only effect, or effect the other way; inactive = no such curve, though single readings can be large or run the other way.
# Target: Cytochrome P450 2C9 (Homo sapiens) (UniProt P11712)
# Test: Cytochrome panel assay with activity outcomes
# Settings: recombinant CYP, pro-luciferin dealkylation, luminescence, p450-cyp2c9; series mostly up to 57.1 µM
# % is set by controls: 0 for no effect and ±100 for the full control effect.
# Chain of Cytochrome P450 2C9 (Homo sapiens) (P11712 whole entry, looked up): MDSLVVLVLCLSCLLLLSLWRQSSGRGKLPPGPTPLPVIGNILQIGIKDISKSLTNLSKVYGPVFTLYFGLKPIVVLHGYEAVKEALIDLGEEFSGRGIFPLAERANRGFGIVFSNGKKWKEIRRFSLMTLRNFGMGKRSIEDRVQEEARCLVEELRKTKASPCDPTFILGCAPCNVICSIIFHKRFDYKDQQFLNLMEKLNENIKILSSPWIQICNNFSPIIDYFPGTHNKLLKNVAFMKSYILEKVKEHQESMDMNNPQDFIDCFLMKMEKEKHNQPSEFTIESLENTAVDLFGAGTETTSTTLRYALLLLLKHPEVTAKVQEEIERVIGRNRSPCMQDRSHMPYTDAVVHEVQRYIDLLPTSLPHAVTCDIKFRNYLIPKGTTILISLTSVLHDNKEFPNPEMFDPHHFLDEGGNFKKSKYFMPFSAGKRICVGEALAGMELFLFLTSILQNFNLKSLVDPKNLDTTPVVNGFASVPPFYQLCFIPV
SMILES,AC50,"activity, negative = inhibition"
CN(C)C(=O)c1ccc(-c2nccc(NCc3ccccc3)n2)cc1,–,-14% [at 2.29 µM]
O=C(CN1CCN(S(=O)(=O)c2ccc(F)cc2)CC1)Nc1ccc(Cl)c(C(F)(F)F)c1,inactive,–
CN1CCc2cc(Cl)c(O)cc2[C@H](c2ccccc2)C1,inactive,–
CC(=O)N1CCC2(CC1)CCN(c1cccc(-c3ccccc3)c1)CC2,inactive,–
Cc1ccccc1-c1nc(N2CCN(C)CC2)c2ccccc2n1,–,5.44% [at 2.29 µM]
CO/N=C(/CNC(=O)c1ccc(Cl)cc1Cl)c1ccc(Cl)cc1,1.12 µM (active),–
Clc1ccc(COC(Cn2ccnc2)c2ccc(Cl)cc2Cl)c(Cl)c1 (stereo not drawn),0.316 µM (active),–
COc1cccc(Nc2ncc3nc(-c4cc(F)cc(F)c4)c(=O)n(CCC#N)c3n2)c1,inactive,–
N#Cc1cccc(-c2nc(NCCN3CCOCC3)c3ccccc3n2)c1,–,5.64% [at 2.29 µM]
Cc1c(C)c(C)c(CC2(C)CSC2)c(CC2(C)CSC2)c1C,–,11.8% [at 11.4 µM]
Cn1c(=O)c(-c2cc(F)cc(F)c2)nc2cncnc21,inactive,–
CC[N+](C)(C)c1cccc(O)c1,inactive,–
COc1ccc(CCN2C(=O)C(Oc3ccccc3C)C2c2ccc3c(c2)OCO3)cc1OC (stereo not drawn),7.94 µM (active),–
Cc1ccc(CCN2CC(C(=O)NC3CCCC3)CC2=O)cc1 (stereo not drawn),inactive,–
CN(C)CCCn1c2c3ccccc3ccc2c2oc(=O)c3ccccc3c21,–,-5.42% [at 11.4 µM]
O=C(c1cccc(F)c1)N1CCC2(CCN(Cc3cc(C(F)(F)F)cc(C(F)(F)F)c3)CC2)CC1,inactive,–
CC(C)NC[C@H]1CCc2cc(CO)c([N+](=O)[O-])cc2N1,–,-7.52% [at 25.6 µM]
CN1C2C=C(N(CCc3c[nH]c4ccccc34)C(=O)c3ccc(Cl)cc3)CC1CC2 (stereo not drawn),1.78 µM (active),–
CSCC[C@@H]1NC(=O)C/C=C\[C@@H](C)COC(=O)[C@@H](C)COC1=O,–,14.5% [at 11.4 µM]
CCC(C)Nc1nc(OCC(F)(F)F)nc(OCC(F)(F)F)n1 (stereo not drawn),inactive,–
[Cu].[O-]/N=C1/C(=[OH+])Nc2ccccc21.[O-]Nc1c(O)[nH]c2ccccc12,–,-2.92% [at 11.4 µM]
N[C@@H](Cc1c[nH]c2ccccc12)C(=O)O,inactive,–
O=C1CC[C@H](N2C(=O)c3ccccc3C2=O)C(=O)N1,inactive,–
Cc1cc(C(=O)CSc2nnc(N)s2)c(C)n1CCc1ccc(F)cc1,1.12 µM (active),–
COc1ccc(NC(=S)N(CCc2nc3cc(C)c(C)cc3[nH]2)Cc2cccnc2)cc1,7.94 µM (active),–
Cc1cc2c(c(=O)o1)[C@H](O)[C@H]1O[C@@H]1C2=O,–,10.8% [at 11.4 µM]
CC(C)C(NC(=O)C1CCCCC1)C(=O)NCc1ccccn1 (stereo not drawn),inactive,–

SMILES,AC50,"activity, negative = inhibition"
O=Nc1c(O)n(Cc2ccc(Cl)c(Cl)c2)c2ccccc12,5.62 µM (active),–
Cn1c(=O)cc(OCCCC(=O)N2CCN(c3ccccc3)CC2)c2ccccc21,2.51 µM (active),–
CCOC(=O)Cc1csc(NC(=O)CCCCCN2C(=O)c3ccccc3C2=O)n1,1.26 µM (active),–
O=C(CC(NS(=O)(=O)c1ccc(Cl)cc1)c1ccco1)NCc1ccco1 (stereo not drawn),10 µM (active),–
COCCNc1ccnc(-c2ccccc2CN(C)C)n1,–,0.0079% [at 2.29 µM]
N#CC1=C(N)OC2=C(CC/C2=C\c2ccccc2)C1c1ccccc1 (stereo not drawn),0.355 µM (active),–
CC[C@@H]1OC(=O)[C@H](C)[C@H](O[C@@H]2C[C@](C)(OC)[C@H](O)[C@H](C)O2)[C@H](C)[C@H](O[C@@H]2O[C@@H](C)C[C@@H](N(C)C)[C@@H]2O)[C@](C)(O)C[C@H](C)[C@@H]2N[C@H](COCCOC)O[C@H]([C@@H]2C)[C@]1(C)O,inactive,–
C[C@H](C(=O)c1ccncc1)c1ccccn1,–,-11.4% [at 11.4 µM]
CCCN1C(=O)C(Cc2nc3ccccc3c(=O)n2C)c2ccccc21 (stereo not drawn),12.6 µM (active),–
CC(CO)(CO)Nc1ncnc2ccccc12,–,15.3% [at 11.4 µM]
N#CCSc1nc2cc(C(=O)N3CCCC3)ccc2c(=O)n1Cc1ccccc1,3.98 µM (active),–
Cc1ccc(O)c(C(=O)c2cc(C#N)c(=O)n(-c3c(C)n(C)n(-c4ccccc4)c3=O)c2)c1,15.8 µM (active),–
O=C(O)c1cc(S(=O)(=O)N2CCCCC2)ccc1F,inactive,–
CCCc1ccc(-c2cc(C(=O)NN3CCOCC3)c3ccccc3n2)cc1,2.51 µM (active),–
O=S(Cc1ccc(Br)cc1)Cc1nnc(SCc2ccc(Cl)cc2)n1-c1ccccc1 (stereo not drawn),10 µM (active),–
COc1ccccc1CNc1ncncc1-c1cccc(C#N)c1,–,-22.7% [at 2.29 µM]
COCCN(C(=O)c1ccco1)c1nnc(-c2ccc(OC)cc2)s1,28.2 µM (active),–
O=[N+]([O-])c1cc(Cl)cc2c1nc(NCCO)c1ccccc12,–,-0.585% [at 11.4 µM]
O=C(Nc1nc2ccccc2n1CCN1CCCCC1)C1CCCCC1,inactive,–
CCCOc1ccc(C(=O)NNC(=S)NC(=O)c2cc(-c3ccccc3)nc3ccccc23)cc1,2.51 µM (active),–
CCC/C=C(\CCC)C(NC(=O)OCC(C)C)c1ccc(C(=O)OC)cc1 (stereo not drawn),3.98 µM (active),–
C[C@@H]1CCN=C(N)S1,inactive,–
O=C1C[C@@H](O)[C@@H](O)[C@H]2[C@@H]3C(=O)N(C[C@@H]4CCCO4)C(=O)[C@@H]3CC[C@H]12,–,21.7% [at 11.4 µM] and 13.9% [at 11.4 µM]
Cc1cc(C)n2nc(SCN3C(=O)c4ccccc4C3=O)nc2n1,inactive,–
CCCCOc1ccccc1C1CC(=O)NC2=C1C(=O)CCC2 (stereo not drawn),17.8 µM (active),–
CCN1CCC[C@@H](OC(=O)C(c2ccccc2)c2ccccc2)C1,–,-2.59% [at 25.6 µM]
